High-throughput results (PubChem BioAssay)
KCNK9 block – KCNK9 potassium channel inhibitors, primary screen, HEK293 cells, thallium flux | Potassium channel subfamily K member 9 (Homo sapiens), Q9NPC2 | FluxOR thallium flux fluorescence; hits give low values | B-score at 10 µM | hit rate 1.2% among 310,000 | AID 488922, 2010;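 active = ratio B-score over 3 SD below the library mean, with starting fluorescence within 5 SD of its mean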;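 note: negative B-score means less thallium flux so channel inhibition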
Kir21 block – inhibitors of mouse Kir2.1 inward-rectifier potassium channel; HEK293-Kir2.1, FluxOR thallium flux fluorescence; hits give low values; B-score at 10 µM; Inward rectifier potassium channel 2 (Mus musculus), P35561; hit rate 0.85% among 310,000;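 active = fluorescence ratio B-score at or below minus 3 SD of library scores, with starting-brightness B-score within 2 SD, cut at about -4.2 in these data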;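 note: channel flux triggered by added potassium and thallium sulfate stimulus; B-score of peak minus minimum fluorescence over baseline after thallium stimulus; more negative B-score means stronger Kir2.1 block with less thallium influx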
ANO1 activ – TMEM16A chloride channel activators or potentiators, primary screen, cell-based, HTS; Anoctamin-1 (Mus musculus), Q8BHY3; HEK293 TMEM16A/YFP-H148Q/I152L, iodide quench fluorescence; hits give low values; B-score at 10 µM; hit rate 0.3% among 340,000; AID 623877, 2012;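 active = fluorescence-ratio B-score plate-corrected deviation score at least 3 library SD below zero, with starting fluorescence score within 5 deviations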;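 note: channel opened by trigger with iodide after compound preincubation; score built on the fluorescence ratio of max minus min over baseline; more negative score means more quench and so TMEM16A activation or potentiation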
TMEM16A inh – TMEM16A chloride channel inhibitors, primary screen, cell-based, HTS. Anoctamin-1 (Mus musculus), Q8BHY3. normalized B-score (activity score, 25-100; higher = stronger inhibition) at 10 µM. HEK293 TMEM16A/YFP iodide influx fluorescence, ionomycin. AID 588511, 2011. hit rate 1.2% among 310,000;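 active = ratio plate-corrected score three or more library SD toward inhibition, starting fluorescence score within five deviations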;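 note: score derived from kinetic fluorescence span divided by baseline fluorescence per well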
KCNK3 block – human KCNK3 channel inhibitors, primary screen, CHO cells, FluxOR thallium flux, B-score. B-score at 10 µM. AID 602410, 2012. hit rate 0.84% among 340,000. FluxOR fluorescence; hits give low values;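 active = B-score under library mean minus 4 SD, starting fluorescence ratio at most library mean plus 5 SD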;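 note: more negative B-score means stronger inhibition of thallium flux through KCNK3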
KCNK9 block conf – KCNK9 potassium channel inhibitors, confirmation, HEK293 cells, thallium flux, duplicate | hit rate 43% among 4,900 | AID 492992, 2010 | shares compounds with KCNK9 block | inhibition, % at 10 µM | FluxOR thallium flux fluorescence;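 active = thallium signal inhibited by more than 5 SD of the compound-free buffer control wells, on both duplicate plates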
Kir21 sel – mouse Kir2.1 channel inhibition, confirmation, selectivity assay for KCNK9 modulator project, cell-based, HEK293, thallium flux; shares compounds with KCNK9 block; Kir2.1 cells, FluxOR thallium flux fluorescence; inhibition, % at 10 µM; hit rate 4% among 4,900; AID 492993, 2010;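 active = thallium signal drop more than 5 SD beyond the mean of the no-compound control wells, seen in both duplicate plates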;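 note: signal is fluorescence rise after thallium addition divided by baseline fluorescence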
HEK293 Tl ctr – thallium flux in non-induced HEK293 cells, confirmation, counter-screen for KCNK9 inhibitor project, cell-based, second counter screen, non-induced KCNK9-HEK293; shares compounds with KCNK9 block; FluxOR thallium flux; inhibition, % at 10 µM; hit rate 40% among 4,900;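 active = thallium signal drop beyond 5 SD of the untreated control mean, on both duplicate plates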
Of the large screens only hits and unclear results are named; the others gave an inactive call (follow-up assays come after a bar, where shown). An excerpt weighted towards active compounds, which were near 3.5% of everything screened.

Cc1noc(C)c1COc1cccc(C(=O)Nc2ccc3c(c2)OCO3)c1	none
CCCn1nc(C(=O)Nc2nnc(CC)s2)c2ccccc2c1=O	none
CCn1nnnc1SCC(=O)N(C)C1CCS(=O)(=O)C1 (configuration not stated)	none (no result: KCNK9 block, Kir21 block, ANO1 activ, TMEM16A inh)
Cc1ccc(SCCNC(=O)/C=C/c2cccc([N+](=O)[O-])c2)cc1	none | KCNK9 block conf inactive | Kir21 sel inactive | HEK293 Tl ctr inactive
CCCCN(CC)C(=O)c1cc2cc3ccc(Cl)cc3nc2o1	KCNK9 block -8.46 | KCNK9 block conf 44.0% | Kir21 sel inactive | HEK293 Tl ctr inactive
Cc1ccc(NC(=O)COC(=O)c2cccc(C)c2[N+](=O)[O-])cc1S(=O)(=O)N1CCCCC1	none (no result: KCNK9 block, Kir21 block, TMEM16A inh)
CCOC(=O)N1CCc2c(sc3c2c(=O)n(Cc2ccccc2)c(=O)n3Cc2ccccc2F)C1	none | KCNK9 block conf inactive | Kir21 sel inactive | HEK293 Tl ctr inactive
O=C(NNc1cc(Br)c(O)c(Br)c1)c1ccccc1	none
CCN(CC(=O)Nc1c(F)cccc1F)C(=O)C1CCN(C(=O)Nc2ccccc2)CC1	none (no result: KCNK9 block, Kir21 block, TMEM16A inh)
CCOC(=O)C1=C(c2ccccc2)NC(SCC(=O)Nc2ccc(C)cc2)=C(C#N)C1c1ccco1 (configuration not stated)	none
CCOc1ccc(CCNC(=O)c2cn(C)c3ccc(S(=O)(=O)N4CCOCC4)cc3c2=O)cc1OCC	none
COCCCn1c(C(=O)NC2CCCCC2C)cc2c(=O)n3cccc(C)c3nc21 (configuration not stated)	none
Cc1ccc(C)c(OCCCCN2CCCCC2)c1	none
Cc1cc(C)c2nc(SC3CCOC3=O)cc(C)c2c1 (configuration not stated)	none
Cc1cc(C)cc(NC(=O)c2cccn2-c2ncc(C(F)(F)F)cc2Cl)c1	none | KCNK9 block conf inactive | Kir21 sel inactive | HEK293 Tl ctr inactive
COc1ccc(-c2nnc3ccc(SC(C(C)=O)C(C)=O)nn23)cc1OC	none
COc1ccc(CN(CCC(c2ccccc2)c2ccco2)C(=O)c2ccco2)cc1 (configuration not stated)	KCNK9 block -13 | KCNK9 block conf 50% | Kir21 sel inactive | HEK293 Tl ctr 29%
CS(=O)(=O)c1ccc(-n2nnc3ccccc32)c([N+](=O)[O-])c1	none
CC(C)NC(=S)NCc1cccs1	none
CCOc1ccccc1C(=O)Nc1ccccc1-c1ccccc1	KCNK9 block -8.8 | KCNK9 block conf 72% | Kir21 sel 38% | HEK293 Tl ctr 25%
CCOC(=O)C(NCCOC)(NC(C)=O)C(F)(F)F (configuration not stated)	none
O=C(NCCc1c[nH]c2ccccc12)c1ccc(Br)o1	none (no result: KCNK9 block, Kir21 block, TMEM16A inh)
CNc1c(NS(=O)(=O)c2ccc(Cl)cc2)c(=O)oc2ccccc12	none
CC(C)(C)S(=O)(=O)N1Cc2cc(CO)cc(CCO)c2[C@@H]1CCO	none (no result: KCNK9 block, Kir21 block, ANO1 activ, TMEM16A inh)
CCCC(C)C(=O)Nc1nc(C)c(-c2csc(Nc3cc(OC)ccc3OC)n2)s1 (configuration not stated)	KCNK9 block -18 | KCNK9 block conf 46% | Kir21 sel inactive | HEK293 Tl ctr inactive
CCOC(=O)C1=C(CSc2nc(C)cc(C)c2C#N)OC(N)=C(C#N)C1c1cccs1 (configuration not stated)	none (no result: KCNK9 block, Kir21 block, ANO1 activ, KCNK3 block)
Cc1cc(C(=O)COC(=O)c2ccc(Br)o2)c(C)n1Cc1ccco1	none (no result: ANO1 activ, KCNK3 block) | KCNK9 block conf inactive | Kir21 sel inactive | HEK293 Tl ctr inactive
CCOC(=O)C1CCCN(Cc2cc(=O)oc3cc(C)c(C(C)C)cc23)C1 (configuration not stated)	KCNK9 block -9.2 | KCNK9 block conf 52% | Kir21 sel inactive | HEK293 Tl ctr 42%
CSc1nc(C(=O)N2CCc3c([nH]c4ccccc34)C2c2ccccn2)cs1 (configuration not stated)	KCNK9 block -9.7 | KCNK9 block conf 49% | Kir21 sel inactive | HEK293 Tl ctr 29%
CC(C)CNC(=O)c1oc2ccccc2c1COc1ccccc1	none | KCNK9 block conf inactive | Kir21 sel inactive | HEK293 Tl ctr inactive
CCOC(=O)C1(C)NC(c2cccc(C)c2)C2C(=O)N(c3ccccc3)C(=O)C21 (configuration not stated)	none | KCNK9 block conf inactive | Kir21 sel inactive | HEK293 Tl ctr inactive
COc1ccccc1NC(=O)C(C)N(C)CC(=O)Nc1cccc2ccccc12 (configuration not stated)	none (no result: KCNK9 block, Kir21 block, TMEM16A inh)
Cc1ccc(OCCOC(=O)C2CCN(S(=O)(=O)c3ccc(C)c(C)c3)CC2)cc1	none | KCNK9 block conf inactive | Kir21 sel inactive | HEK293 Tl ctr inactive
CCN(N=Nc1cccc([N+](=O)[O-])c1)c1cccc([N+](=O)[O-])c1	KCNK9 block -11 | KCNK9 block conf 59% | Kir21 sel inactive | HEK293 Tl ctr 40%
Cc1cccc(Oc2ccc(S(=O)(=O)N3CCCCC3)cc2N)c1	KCNK9 block -10.5 | KCNK9 block conf 50.5% | Kir21 sel inactive | HEK293 Tl ctr 31.0%
CCn1c2c(c3cc(Br)ccc31)CCC/C2=N\O	none
CCN(c1ccccc1)S(=O)(=O)c1ccc(Cl)c(NC(=O)Nc2ccc(Cl)cc2C#N)c1	none
CC(C)(C)c1ccc(C(=O)NCC2CCCN2S(=O)(=O)c2ccccc2)cc1 (configuration not stated)	none | KCNK9 block conf inactive | Kir21 sel inactive | HEK293 Tl ctr inactive
O=C(NCCNc1ccc([N+](=O)[O-])cc1C(F)(F)F)c1ccccc1F	none | KCNK9 block conf inactive | Kir21 sel inactive | HEK293 Tl ctr inactive
Cc1ccc(N(Cc2ccc([N+](=O)[O-])cc2)C(=O)c2ccco2)cc1C	KCNK9 block -13 | KCNK9 block conf 56% | Kir21 sel inactive | HEK293 Tl ctr 42%
Cc1cc(C)n(-c2nc(SCCN(C)C)c3c4c(sc3n2)CCCC4)n1	KCNK9 block -9.8, Kir21 block -8 | KCNK9 block conf 44% | Kir21 sel 44% | HEK293 Tl ctr 28%
Cn1c(CN2CCCC(C(=O)c3ccc4c(c3)OCO4)C2)nc2ccccc21 (configuration not stated)	none | KCNK9 block conf inactive | Kir21 sel inactive | HEK293 Tl ctr inactive
COC(=O)c1sccc1NC(=O)c1ccc(OC)cc1OC	none
CCC1CN(C(=O)NCc2cccc(OC)c2)c2ccccc2O1 (configuration not stated)	none | KCNK9 block conf inactive | Kir21 sel inactive | HEK293 Tl ctr inactive
O=C(O)CSc1cc(NS(=O)(=O)c2ccc(Br)cc2)c2ccccc2c1O	none | KCNK9 block conf inactive | Kir21 sel inactive | HEK293 Tl ctr 28%
Cc1ccc(S(=O)(=O)NN2C(=O)/C(=C/c3cccc(F)c3)SC2=S)cc1	none | KCNK9 block conf inactive | Kir21 sel inactive | HEK293 Tl ctr inactive
CCCc1[nH]nc2c1C1(CCN(C(=O)OCc3ccccc3)CC1)C(C#N)=C(N)O2	KCNK9 block -9.7 | KCNK9 block conf 32% | Kir21 sel inactive | HEK293 Tl ctr inactive
